# Source: PubChem (The Scripps Research Institute Molecular Screening Center)
# SRC1 inh: inhibits human SRC1 coactivator | HEK293 GAL4-SRC1 luciferase reporter, luminescence | inhibition, % at 3.6 µM | AID 588354 | 0.12% of 360,000 active | Q15788;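 active means inhibition above the campaign mean plus 3 SD, with each screening campaign given its own cutoff, cut at about 60% in these data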;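 further: 0% = DMSO treated cells and 100% = gossypol at 36 µM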
# SRC3 inh: human NCOA3 inhibition; inhibition, % at 3.6 µM; HEK293 GAL4-SRC3 luciferase reporter, luminescence; 0.17% of 360,000 active; Q9Y6Q9;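 active means inhibition above a per-campaign cutoff, the mean of all compounds plus 3 SD, cut at about 60% in these data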;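 further: 0% = DMSO-treated cells and 100% = gossypol-treated cells at 36 µM; higher means less SRC3-driven luciferase light from the GAL4 reporter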
# NR2F2 inh: blocks human COUP-TFII nuclear receptor. HEK293T NGFI-A luciferase reporter, luminescence. inhibition, % at 8.6 µM. 0.7% of 370,000 active. AID 686940;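 active means inhibition above a per-plate cutoff, mean inhibition of test wells between control levels plus 3 SD, cut at about 38% in these data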;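 further: cells cotransfected with COUP-TFII expression vector driving the NGFI-A reporter; 0% = median of COUP-TF2 test wells and 100% = reporter-only cells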
# Target sequence (P24468 whole entry, looked up): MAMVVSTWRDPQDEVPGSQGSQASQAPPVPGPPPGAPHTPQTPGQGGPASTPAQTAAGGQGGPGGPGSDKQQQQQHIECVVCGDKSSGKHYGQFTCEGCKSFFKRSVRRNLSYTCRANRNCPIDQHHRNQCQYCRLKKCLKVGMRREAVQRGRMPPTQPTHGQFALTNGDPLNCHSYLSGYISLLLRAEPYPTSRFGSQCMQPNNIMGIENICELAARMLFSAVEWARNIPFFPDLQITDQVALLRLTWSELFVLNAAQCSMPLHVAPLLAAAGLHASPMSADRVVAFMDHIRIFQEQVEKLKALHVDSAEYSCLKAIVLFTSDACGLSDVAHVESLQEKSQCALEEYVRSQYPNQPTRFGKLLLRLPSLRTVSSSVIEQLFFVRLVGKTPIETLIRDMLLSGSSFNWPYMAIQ
# NR5A2 inv ag: inverse agonists of human LRH-1 (NR5A2); AID 602396; HEK293T StAR-luciferase reporter, LRH-1 transfected, 24 h; inhibition, % at 3.6 µM; 0.13% of 360,000 active;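 active means inhibition above the mean inhibition of all tested compounds plus 3 SD, cut at about 73% in these data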;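 further: 0% = DMSO wells and 100% = reporter-only cells lacking LRH-1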
# SRC2 inh: human SRC2 (NCOA2) inhibition; Q15596; HEK293 GAL4-SRC2 luciferase reporter, luminescence; inhibition, % at 9 µM; 0.17% of 370,000 active; AID 651957;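 active means inhibition above the mean inhibition of all tested compounds plus 3 SD, set per campaign, cut at about 52% in these data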;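 further: 0% = DMSO treated cells and 100% = cells given Gossypol at 36 µM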
# GalR3 antagonist: antagonists of human GalR3; O60755; HEK293 GalR3-CNG cAMP membrane potential fluorescence; galR3 body fused to GalR1 C-terminus; inhibition, % at 3 µM; 0.44% of 360,000 active; AID 651719;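 active means inhibition above the screen-wide average plus 3 SD, cut at about 13% in these data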;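 further: forskolin and galanin both at EC90 stimulate the cells; cAMP rise reported by CNG channel membrane potential dye signal; 0% = forskolin plus galanin with DMSO and 100% = forskolin alone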
# GalR3 antag conf: GalR3 (human) antagonism, confirmation. HEK293 GalR3 CNG cAMP biosensor, membrane potential fluorescence; galR3 fused to GalR1 carboxy tail; challenged with forskolin and galanin at EC90. 59% of 1,600 active. shares compounds with GalR3 antagonist. AID 652245. inhibition, % at 3 µM;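 active means inhibition above the primary screen's cutoff, the mean inhibition of all screened compounds plus 3 SD, cut at about 13% in these data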;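 further: 0% = forskolin plus galanin and 100% = forskolin alone with DMSO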
# HEK-CNG parental: acts as nonspecific agonist in parental HEK-CNG cells; shares compounds with GalR3 antagonist; HEK293-CNG parental cells, cAMP membrane potential fluorescence; normalised: DMSO wells 0%, forskolin wells 100%; activation, % at 3 µM; 10% of 1,600 active; AID 652268; in the data active means activation above about 1.3%
# VP16 Luc counter: counter-screen for COUP-TFII antagonists: inhibitors of VP16; AID 687007; 25% of 2,500 active; inhibition, % at 8.5 µM; shares compounds with NR2F2 inh; HEK293 Gal4-VP16 luciferase reporter, luminescence; in the data active means inhibition above about 13%
# NR2F2 inh conf: COUP-TFII (NR2F2) inhibition, confirmation assay; shares compounds with NR2F2 inh; HEK293 NGFI-A luciferase reporter, luminescence; inhibition, % at 8.5 µM; 45% of 2,500 active;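 active means mean inhibition over three repeats above a set limit taken from the earlier primary screen, cut at about 38% in these data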;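 further: 100% = cells given the luciferase reporter alone without the COUP-TF2 vector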
# Active calls of the source: *; . = no result shown. Rows were chosen to be rich in hits. Some 1.1% of all compounds tested hit in one or more screens of this group.
SMILES,SRC1 inh,SRC3 inh,NR2F2 inh,NR5A2 inv ag,SRC2 inh,GalR3 antagonist,GalR3 antag conf,HEK-CNG parental,VP16 Luc counter,NR2F2 inh conf
CCC(C)NC(=O)CN1C(=O)C2CCCCN2C(=O)c2ccccc21 (stereo not drawn),.,.,-24,.,-8,.,.,.,.,.
O=c1cc(-c2ccc(O)cc2)oc2ccc3ccccc3c12,12,28,55*,21,46,-5,.,.,14*,46*
CCSc1nnc(Cn2c(=O)sc3ccccc32)n1C,0,5,-27,-12,-34,.,2,0,.,.
O=C(OCN1C(=O)c2ccccc2C1=O)c1cc(S(=O)(=O)N2CCOCC2)ccc1F,-9,17,0,26,-4,13*,24*,0,.,.
c1ccc2cc(Cn3ccc4ccc(-c5ccc6ccn(Cc7ccc8ccccc8c7)c6c5)cc43)ccc2c1,.,.,-18,.,-21,.,.,.,.,.
COC(=O)[C@]12C[C@H](CC(=O)N3CCN(C(=O)c4ccco4)CC3)C(=O)N(Cc3ccco3)C1=C[C@H](C(C)(C)C)O[C@@H]2C,.,.,-1,.,-7,.,.,.,.,.
O=C(OC(c1ccccc1)c1nccc2ccccc12)c1cccc([N+](=O)[O-])c1 (stereo not drawn),-57,-25,-5,-6,-29,-7,.,.,.,.
CCCCCCn1c(NCC)nc2c1c(=O)n(C)c(=O)n2C,25,30,57*,45,11,32*,77*,0,11,49*
Cc1ccc(NS(=O)(=O)c2ccc(C(=O)NC3CCN(Cc4ccccc4)CC3)cc2)cc1,31,21,64*,38,-1,90*,103*,1,1,49*
COc1ccc(-n2c(-c3ccc(Cl)cc3)c[n+]3c2CCc2ccccc2-3)cc1,23,49,51*,55,29,62*,57*,1,18*,44*
CCCc1cc(=O)n2nc(N3CCC(C(=O)N4CCN(c5ccc(OC)cc5)CC4)CC3)sc2n1,-3,4,56*,54,15,14*,104*,0,12,64*
CN1C(=CC=C2C=C(I)C(=O)C(I)=C2)C(C)(C)c2ccccc21,10,6,6,-38,13,-2,.,.,.,.
CC(CC(=O)Nc1ccc(Cl)c(S(=O)(=O)N2CCOCC2)c1)c1ccccc1 (stereo not drawn),29,18,63*,22,29,96*,120*,-1,4,51*
Cc1noc(C(=O)Nc2ccc3c(c2)OCO3)c1Cl,-69,-78,-24,-57,-121,0,.,.,.,.
C[C@H](O)[C@@H]1CN2CCc3c([nH]c4cccc(-c5ccccc5)c34)[C@@H]2C[C@@H]1N(C)C(=O)Nc1ccccc1,.,.,-17,.,3,.,.,.,.,.
COc1ccc(CC(=O)OCc2cc3ccccc3[nH]c2=O)cc1,-35,-5,11,17,-42,.,2,0,.,.
CC(=O)c1ccc(OCc2cc(C(=O)N3CCC(c4ccncc4)CC3)no2)cc1,1,17,15,13,-4,-4,.,.,.,.
CN(Cc1ccccc1)c1ncnc2sccc12,-2,16,21,12,23,-2,.,.,.,.
COC(=O)C1CN(C2CCCC2)CCS(=O)(=O)N1Cc1cn(Cc2ccc(F)cc2)nn1 (stereo not drawn),.,.,5,.,0,.,.,.,.,.
CC(=O)N1CCc2c1cccc2S(=O)(=O)NC(CC(C)C)C(=O)Nc1ccccc1C (stereo not drawn),.,.,-13,.,-13,.,.,.,.,.
COc1ccc(CN2CCN(C(=O)c3ccc(S(=O)(=O)N4CCCCCC4)cc3)CC2)cc1,25,21,63*,27,-34,26*,90*,-1,3,48*
O=C(Nc1ccc(S(=O)(=O)Nc2ccc(F)cc2)cc1)c1ccc(CN2CCOCC2)cc1,24,33,73*,35,32,67*,109*,-1,9,62*
OCC1(Cc2cccc(F)c2)CCN(Cc2cccc3nccnc23)CC1,-1,11,11,-5,-10,-3,.,.,.,.
Nc1[nH]c(C(=O)c2ccccc2)c(-c2ccc3ccccc3c2)c1C(=O)NCCc1ccc(Cl)cc1,.,.,12,.,.,.,.,.,.,.
CC(=O)NC(c1ccc(C)cc1)c1cc(Cl)c2cccnc2c1O (stereo not drawn),28,34,10,-6,0,-11,.,.,.,.
SMILES,SRC1 inh,SRC3 inh,NR2F2 inh,NR5A2 inv ag,SRC2 inh,GalR3 antagonist,GalR3 antag conf,HEK-CNG parental,VP16 Luc counter,NR2F2 inh conf
COCC1CCCN(C(=O)c2cc(COc3ccc4ncccc4c3)on2)C1 (stereo not drawn),4,12,67*,42,15,100*,125*,0,-4,60*
Cc1onc(-c2ccccc2)c1C(=O)NC(=S)NNC(=O)c1ccc(O)cc1,2,-1,-2,-18,4,.,2,0,.,.
C=CCC1(CC=C)CCCN1C(=O)c1cc(COc2cncc(Cl)c2)on1,11,16,48*,-8,26,45*,62*,1,-14,29
Cc1ccc(NC(=O)CNc2ccc(Cl)c(Cl)c2)cc1S(=O)(=O)N(C)C,3,24,54*,5,-2,45*,90*,-1,-5,40*
COc1ccc(CC(=O)Nc2cccc(S(=O)(=O)N3CCCC3)c2)cc1OC,15,32,62*,28,32,85*,28*,-1,6,45*
O=C(NCCc1ccccc1)c1ccc2c(c1)OCCO2,48,53,71*,56,76*,-1,.,.,36*,53*
Cc1ccc(S(=O)(=O)N(C)Cc2ccc(C(=O)N/N=C/c3ccc(OC(F)F)cc3OC(F)F)cc2)cc1,39,46,70*,25,12,80*,28*,0,10,74*
COc1ccc(CC(=O)Nc2cccc(S(=O)(=O)N3CCOCC3)c2)cc1OC,21,24,47*,27,1,41*,18*,0,2,30
C#Cc1cccc(OC[C@@H](O)CN2CCC(C(O)(c3ccccc3)c3ccccc3)CC2)c1,.,.,-8,.,11,.,.,.,.,.
CCc1nc2ccccc2c(C(=O)OCC(=O)Nc2cccc(S(=O)(=O)NC3=NCCCCC3)c2)c1C,7,19,64*,3,11,14*,0,-1,-2,21
COc1cc(CCC(=O)Nc2ccc(S(=O)(=O)N3CCCC3)cc2)cc(OC)c1OC,6,8,-10,30,20,-2,.,.,.,.
Cc1ccc(C2(c3ccc(C)cc3)CC2C(=O)Nc2ccc([N+](=O)[O-])cc2O)cc1 (stereo not drawn),21,56,67*,22,0,61*,22*,-2,1,23
Cc1ccc(NC(=O)CSc2ccc3c(c2)OCCO3)c(O)c1,-3,31,39*,45,18,33*,75*,-1,4,37
Cc1noc(C)c1COC(=O)c1cccc(S(=O)(=O)N2CCCCCC2)c1,9,37,60*,11,40,80*,84*,0,4,36
